Screening data: PubChem BioAssay, several laboratories
IL1B NFkB pot: enhancers of NFkB p65 translocation in HUVEC – imaging, IL-1B stimulus, high-content imaging, primary screen; HUVEC IL-1B NFkB p65 nuclear translocation imaging; activation, % at 2 µM; 94,000 tested, 0.3% active;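 active = activation above 40%, about the mean plus 3 SD, also judged a hit on visual image review; inconclusive = activation above 40% but not a hit on visual review; inactive = activation not above 40% and no visual hit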;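 also: percent activation is computed from the nuclear over cytoplasmic p65 intensity ratio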
MRP-1 activ: H69AR viability gain despite doxorubicin, primary screen, MRP-1 activator project, H69AR cells, CellTiter-Glo; viability increase, % at 10 µM; AID 799, 2007; viability rescue; 140,000 tested, 0.61% active;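 active = viability gain under doxorubicin at or above a set limit, the compound median plus 3 SD, cut at about 4.7% in these data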;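 also: MRP-1 overexpressing cells given doxorubicin 25 µM after compound pretreatment; 18-22 h compound pretreatment then 72 h with doxorubicin before readout; 0% = doxorubicin-only wells and 100% = vehicle-treated cells without doxorubicin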
NFkB transloc inh: inhibitors of IL-1B driven NFkB p65 nuclear import, primary screen, imaging, HUVEC, IL-1B stimulus, high-content imaging. HUVEC IL-1B NFkB p65 nuclear translocation imaging. inhibition, % at 2 µM. 94,000 tested, 0.43% active. AID 796, 2007;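 active = inhibition above about 30% together with a positive call from visual inspection of the well image, limit read from the data; inconclusive = inhibition above a set limit but visual check negative; inactive = inhibition not above a set limit, visual check negative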;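 also: nuclear over cytoplasmic p65 intensity ratio measured by imaging; 0% = IL-1B stimulated DMSO wells and 100% = unstimulated DMSO wells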
MRP resist rev: reversal of MRP1-mediated doxorubicin resistance, primary screen, H69AR cells, doxorubicin co-treatment; differential viability (reversal), % at 10 µM; H69AR cells + 2 uM doxorubicin, CellTiter-Glo, 72 h; 85,000 tested, 0.04% active;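 active = viability drop by adding the cancer drug above about 55%, with treated viability meeting a 40% cutoff, limit read from the data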;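 also: viability without doxorubicin minus viability with 2 µM doxorubicin for each compound; larger differential means the compound sensitizes cells more to doxorubicin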
sdo1 growth: growth rescue of sdo1-depleted yeast, primary screen, S. cerevisiae, bone marrow failure model; S. cerevisiae sdo1-depleted JHY4D growth rescue, OD600 30 h; hits give high values; pdr5 snq2 efflux-pump mutant strain; z-score at 10 µM; 140,000 tested, 0.21% active; AID 817, 2007;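 active = z-score above 3 at both the 24 hr and the 30 hr optical density reads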;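 also: z-score against mean and SD of all compound wells on the same plate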
IL1B cytotox: cytotoxicity in IL-1B stimulated HUVEC, primary screen, cytotoxicity control for IL-1B NFkB translocation project, imaging, Hoechst nuclear count, IL-1B stimulus | HUVEC cell count loss | cell count reduction, % at 2 µM | 94,000 tested, 0.41% active;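 active = cell count reduction more than 3 SD above the screen-wide mean, cut at about 70% in these data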;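 also: normalized per plate to untreated control cells as the no-loss baseline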
Starred values were filed as active, the others as inactive; ? = inconclusive; nt = no result given. Compounds with a hit are over-represented: about 1.4% of the library has one in this group of screens.

SMILES	IL1B NFkB pot	MRP-1 activ	NFkB transloc inh	MRP resist rev	sdo1 growth	IL1B cytotox
Cc1ccc(C(=O)NNC(=O)c2ccc(SCC3CCCO3)c([N+](=O)[O-])c2)cc1 (stereo not given)	1	8.2*	-1	4	0.49	-16
Cn1c(N)c(C(=O)COC(=O)CCc2c[nH]c3ccccc23)c(=O)n(C)c1=O	55*	-1	-55	nt	0.61	-3
O=C(CSc1ncn[nH]1)Nc1ccccc1-c1ccccc1	10	2	-10	1	0.57	-12
COc1ccc(-c2c(C#N)c(N)nc3sc(C(=O)c4ccccc4)c(N)c23)cc1	nt	12*	nt	nt	-1.4	nt
NS(=O)(=O)c1ccc(NC(=O)C2CCCO2)cc1 (stereo not given)	-14	-1	14	-27	1.5	38
C=CCNC(=S)NNC(=O)c1ccc(OCC)cc1	1	-2	-1	nt	0.86	8
O=C(O)c1cccc(N2C(=O)c3cccc(Oc4ccc(Cl)cc4)c3C2=O)c1	nt	2	nt	nt	0.24	nt
Cc1ccc(S(=O)(=O)c2ccc(Cl)cc2)cc1S(=O)(=O)NC(C)C(=O)O (stereo not given)	nt	-1	nt	nt	1.3	nt
O=C(NC(=S)Nc1cc(C(F)(F)F)ccc1N1CCOCC1)c1sc2ccccc2c1Cl	nt	-2	nt	nt	0.14	nt
CNc1sc(C(=O)c2ccccc2F)c(N)c1-c1nc2ccccc2s1	5	6.8*	-5	-2	-1.8	-12
O=C(OCc1c(Cl)cccc1Cl)c1ccncc1	nt	-1	nt	nt	-1.3	nt
O=C(c1ccc(Cl)c(S(=O)(=O)NCc2ccco2)c1)N1CCN(c2ccc(F)cc2)CC1	-36	0	36*	-23	1.8	-6
O=C(NCCCn1ccnc1)c1nn2c(C(F)(F)F)cc(-c3ccc(Br)cc3)nc2c1Cl	nt	-1	nt	nt	-1.4	nt
COc1ccc2nc(NC(=O)c3cccnc3SC)sc2c1	nt	-1	nt	nt	-0.77	nt
N#CCCNC(=O)Cn1c(COc2ccc(Cl)cc2)nc2ccccc21	nt	5.6*	nt	nt	1.8	nt
Cc1ccc(Nc2nnc(SC(C)C(=O)Nc3c(C)n(C)n(-c4ccccc4)c3=O)s2)cc1 (stereo not given)	nt	-1	nt	nt	1	nt
CCn1c(NCc2cccs2)nc2ccccc21	-7	-1	7	-6	0.87	87*
CCc1nnc(NC(=O)c2ccc(COc3ccc(C)cc3)o2)s1	-1	6.2*	1	5	-0.64	-21
Clc1ccc(Sc2cnc3ccccc3n2)cc1	-17	0	17	12	-0.18	14
O=C(Nc1nc(-c2ccccc2)cs1)C1c2ccccc2Oc2ccccc21	4	-1	-4	nt	-0.68	-22
O=C(NCc1ccccc1)Oc1cccc(Cl)c1	42*	1	-42	-7	-0.32	-62
O=C(Nc1ncn[nH]1)c1ccc(Cl)c(S(=O)(=O)Nc2ccc(Cl)cc2)c1	nt	4.8*	nt	nt	0.55	nt
CCOc1cc(/C=C2\SC(=Nc3ccccc3)N(c3ccccc3)C2=O)ccc1OCC(=O)O	nt	5.9*	nt	nt	0.57	nt
COc1cccc(-c2nc(CS(=O)(=O)CC(=O)NCCCOC(C)C)c(C)o2)c1	-12	-3	12	16	1.2	95*
CCOc1cccc(C(=O)NNC(=O)CCC(=O)O)c1	nt	-2	nt	nt	0.59	nt
SMILES	IL1B NFkB pot	MRP-1 activ	NFkB transloc inh	MRP resist rev	sdo1 growth	IL1B cytotox
O=S(=O)(C(=CNc1ccccc1)S(=O)(=O)c1ccccc1)c1ccccc1	nt	0	nt	nt	-0.15	nt
Nn1c(COc2ccc(Cl)cc2)nc2ccccc2c1=O	nt	-1	nt	nt	-0.81	nt
O=C(NCC1COCCO1)C1CCN(S(=O)(=O)c2ccccc2)CC1 (stereo not given)	-96	1	96*	1	-0.41	94*
CC1CCc2c(sc(NC(=O)C(=O)NCc3ccco3)c2C#N)C1 (stereo not given)	42*	0	-42	-4	-1.5	-64
CSc1cnn(Cc2ccccc2)c(=O)c1SCc1ccccc1	nt	-1	nt	nt	-0.88	nt
Cc1ccc(NC(=O)CN(C)Cc2nc3ccccc3c(=O)[nH]2)c(Br)c1	18	-2	-18	-2	-1.2	-7
O=C(NC(=S)Nc1ccccc1N1CCOCC1)c1ccc(-c2cc(Cl)ccc2Cl)o1	nt	15*	nt	nt	-1.6	nt
CC1=C(C(=O)Nc2ccccc2C)C(c2ccc(C)o2)N2C(=O)CSC2=N1 (stereo not given)	13	7.3*	-13	3	0.96	-160
O=C(Nc1c(-c2ccccc2)nc2ccccn12)c1ccco1	-12	-1	12	15	0.05	94*
O=C(CNS(=O)(=O)c1c(Cl)cccc1Cl)OCc1csc(-c2ccccc2)n1	nt	0	nt	nt	-0.79	nt
COC(=O)C1C(=O)c2c([nH]c(C(=O)OC3CCCC3C)c2C)CC1C (stereo not given)	nt	1	nt	-9	-1.2	nt
O=C(NCCc1cccs1)C1CC(c2c(Cl)cccc2Cl)=NO1 (stereo not given)	-3	-2	4	nt	0.21	-55
CN(c1ccc(C(=O)NCCSC(C)(C)C)cc1)S(C)(=O)=O	-5	-1	5	18	1.1	87*
O=C(c1ccc(CS(=O)(=O)c2ccc(Br)cc2)o1)N1CCN(C2CCCCC2)CC1	9	-2	-9	74*	0.75	1
C=CCN(CC=C)S(=O)(=O)c1ccc2nc(NC(=O)C3CCCO3)sc2c1 (stereo not given)	nt	-3	nt	nt	-0.57	nt
O=C(CSc1ccc2ccccc2n1)N1CCC(c2noc3ccc(F)cc23)CC1	-8	-3	8	1	0.08	-14
COC(=O)c1sccc1NC(=O)c1ccncc1	4	-1	-4	nt	0.44	-10
O=C(Cn1c(COc2ccc(Cl)cc2)nc2ccccc21)NCC(F)(F)F	nt	5.6*	nt	nt	1	nt
O=[N+]([O-])c1ccc(N2CCN(S(=O)(=O)c3ccccc3)CC2)cc1NCc1ccco1	nt	-4	nt	nt	0.3	nt
CCC(=O)NC(O)C(=O)c1ccc(C)cc1 (stereo not given)	-32	0	32*	14	1.1	40
O=C(CN1CCN(c2ccccn2)CC1)Nc1ccc(F)cc1	11	-1	-11	15	1.2	9
COc1ccc2c(c1)CC/C2=N\NC(=O)c1ccccc1	nt	0	nt	nt	1.3	nt
Cc1cccc2sc(NC(=O)C3c4ccccc4Oc4ccccc43)nc12	nt	-6	4	nt	-1.1	nt
CC(/C=C1\SC(=S)N(NC(=O)c2ccc(O)cc2)C1=O)=C\c1ccccc1	nt	7.9*	nt	nt	-1.5	nt
O=C(O)c1ccc(-n2nnnc2SCc2ccccc2)cc1	10	-4	-10	83*	0.44	-10
O=C(Nc1nnc(C2CCCO2)s1)c1cccs1 (stereo not given)	-37	-2	37*	-4	0.44	70*
O=C1Nc2ccccc2CCC1Sc1nnc(-c2ccc(Cl)cc2)s1 (stereo not given)	11	6.6*	-11	26	-1.9	-4
